Reference: PubChem BioAssay (NCATS)
Records with an inconclusive call do not appear. The source made the active and inactive calls. The call rests on the fitted dose curve; in most records, active means well fitted inhibition curve with a large enough effect; inconclusive means small, poorly fitted or top-dose-only effect; inactive means flat fitted curve, though single readings scatter.

What was measured:
[1] = qHTS profiling for inhibitors of Plasmodium falciparum proliferation (AID 504749); further: nearly all actives have a fitted effect of over 60% in size;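 on activity, negative = inhibition: 0% = DMSO vehicle and full inhibition = artemisinin control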; details: P. falciparum in erythrocytes, SYBR Green DNA, 72 h
How it was run: (§1)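 Parasite proliferation within erythrocytes, 72 h exposure. Endpoint: SYBR Green I fluorescence after overnight lysis at room temperature. Controls: 0.29 uM artemisinin, DMSO.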

3D7 = assay: as above; details: P. falciparum in erythrocytes, SYBR Green DNA, 72 h; series mostly up to 28.7 µM
How it was run: as §1

7G8 = assay: as above; details: P. falciparum in erythrocytes, SYBR Green DNA, 72 h; series mostly up to 28.7 µM
How it was run: as §1

AA1029 = assay: as above; details: P. falciparum in erythrocytes, SYBR Green DNA, 72 h; series mostly up to 28.7 µM
How it was run: as §1

AS120 = assay: as above; details: P. falciparum in erythrocytes, SYBR Green DNA, 72 h; series mostly up to 28.7 µM
How it was run: as §1

ATS189 = assay: as above; details: P. falciparum in erythrocytes, SYBR Green DNA, 72 h; series mostly up to 28.7 µM
How it was run: as §1

ATS95 = assay: as above; details: P. falciparum in erythrocytes, SYBR Green DNA, 72 h; series mostly up to 28.7 µM
How it was run: as §1

C2A = assay: as above; details: P. falciparum in erythrocytes, SYBR Green DNA, 72 h; series mostly up to 28.7 µM
How it was run: as §1

CP185 = assay: as above; details: P. falciparum in erythrocytes, SYBR Green DNA, 72 h; series mostly up to 28.7 µM
How it was run: as §1

CP191 = assay: as above; details: P. falciparum in erythrocytes, SYBR Green DNA, 72 h; series mostly up to 28.7 µM
How it was run: as §1

CP192 = assay: as above; details: P. falciparum in erythrocytes, SYBR Green DNA, 72 h; series mostly up to 28.7 µM
How it was run: as §1

CP194 = assay: as above; details: P. falciparum in erythrocytes, SYBR Green DNA, 72 h; series mostly up to 28.7 µM
How it was run: as §1

CP201 = assay: as above; details: P. falciparum in erythrocytes, SYBR Green DNA, 72 h; series mostly up to 28.7 µM
How it was run: as §1

CP203 = assay: as above; details: P. falciparum in erythrocytes, SYBR Green DNA, 72 h; series mostly up to 28.7 µM
How it was run: as §1

CP211 = assay: as above; details: P. falciparum in erythrocytes, SYBR Green DNA, 72 h; series mostly up to 28.7 µM
How it was run: as §1

CP215 = assay: as above; details: P. falciparum in erythrocytes, SYBR Green DNA, 72 h; series mostly up to 28.7 µM
How it was run: as §1

CP217 = assay: as above; details: P. falciparum in erythrocytes, SYBR Green DNA, 72 h; series mostly up to 28.7 µM
How it was run: as §1

CP237 = assay: as above; details: P. falciparum in erythrocytes, SYBR Green DNA, 72 h; series mostly up to 28.7 µM
How it was run: as §1

CP238 = assay: as above; details: P. falciparum in erythrocytes, SYBR Green DNA, 72 h; series mostly up to 28.7 µM
How it was run: as §1

[2] = at 28.7 µM (top of the series), parasite line A
[3] = at 28.7 µM (top of the series), parasite line B
Potency means the concentration at half of the fitted maximal effect.

C[C@]12O[C@H](C[C@]1(O)CO)n1c3ccccc3c3c4c(c5c6ccccc6n2c5c31)CNC4=O
active: Potency ([1]; parasite line A) 398 nM | Potency ([1]; parasite line B) 447 nM | Potency (3D7) 224 nM | Potency (7G8) 100 nM | Potency (AA1029) 316 nM | Potency (AS120) 251 nM | Potency (ATS189) 316 nM | Potency (ATS95) 355 nM | Potency (C2A) 316 nM | Potency (CP185) 316 nM | Potency (CP191) 282 nM | Potency (CP192) 379 nM | Potency (CP194) 379 nM | Potency (CP201) 536 nM | Potency (CP203) 269 nM | Potency (CP211) 426 nM | Potency (CP215) 426 nM | Potency (CP217) 316 nM | Potency (CP237) 224 nM | Potency (CP238) 282 nM

C#CCOc1ccc2c(C)cc(=O)oc2c1
inactive: activity, negative = inhibition [1, 2] 3.33% | activity, negative = inhibition [1, 3] 5.62% | Potency (3D7) | Potency (7G8) | Potency (AA1029) | Potency (AS120) | Potency (ATS189) | Potency (ATS95) | Potency (C2A) | Potency (CP185) | Potency (CP191) | Potency (CP192) | Potency (CP194) | Potency (CP201) | Potency (CP203) | Potency (CP211) | Potency (CP215) | Potency (CP217) | Potency (CP237) | Potency (CP238)

CCC(=O)NCCC1CCc2ccc3c(c21)CCO3 (centres undefined)
inactive: activity, negative = inhibition [1, 2] 6.95% | activity, negative = inhibition [1, 3] 0.538% | Potency (3D7) | Potency (7G8) | Potency (AA1029) | Potency (AS120) | Potency (ATS189) | Potency (ATS95) | Potency (C2A) | Potency (CP185) | Potency (CP191) | Potency (CP192) | Potency (CP194) | Potency (CP201) | Potency (CP203) | Potency (CP211) | Potency (CP215) | Potency (CP217) | Potency (CP237) | Potency (CP238)

CCN(CC)Cc1cc(Nc2ccnc3cc(Cl)ccc23)ccc1O
active: Potency ([1]; parasite line A) 35.5 nM | Potency ([1]; parasite line B) 39.8 nM | Potency (3D7) 28.2 nM | Potency (7G8) 35.5 nM | Potency (AA1029) 63.1 nM | Potency (AS120) 44.7 nM | Potency (ATS189) 141 nM | Potency (ATS95) 63.1 nM | Potency (C2A) 56.2 nM | Potency (CP185) 63.1 nM | Potency (CP191) 39.8 nM | Potency (CP192) 161 nM | Potency (CP194) 128 nM | Potency (CP201) 90.7 nM | Potency (CP203) 144 nM | Potency (CP211) 64.2 nM | Potency (CP215) 128 nM | Potency (CP217) 112 nM | Potency (CP237) 35.5 nM | Potency (CP238) 89.1 nM

CCOC(C)=O
inactive: activity, negative = inhibition [1, 2] 0.182% | activity, negative = inhibition [1, 3] 7.53% | Potency (3D7) | Potency (7G8) | Potency (AA1029) | Potency (AS120) | Potency (ATS189) | Potency (ATS95) | Potency (C2A) | Potency (CP185) | Potency (CP191) | Potency (CP192) | Potency (CP194) | Potency (CP201) | Potency (CP203) | Potency (CP211) | Potency (CP215) | Potency (CP217) | Potency (CP237) | Potency (CP238)

C[C@]12CCC(=O)C=C1CC[C@@H]1[C@@H]2[C@@H](O)C[C@@]2(C)[C@H]1CC[C@]2(O)C(=O)COP(=O)(O)O
inactive: activity, negative = inhibition [1, 2] 1.99% | activity, negative = inhibition [1, 3] -7.41% | Potency (3D7) | Potency (7G8) | Potency (AA1029) | Potency (AS120) | Potency (ATS189) | Potency (ATS95) | Potency (C2A) | Potency (CP185) | Potency (CP191) | Potency (CP192) | Potency (CP194) | Potency (CP201) | Potency (CP203) | Potency (CP211) | Potency (CP215) | Potency (CP217) | Potency (CP237) | Potency (CP238)

CCCCCC(CC)COC(=O)CC(C(=O)OCC(CC)CCCC)S(=O)(=O)O (centres undefined)
inactive: activity, negative = inhibition [1, 2] 7.28% | activity, negative = inhibition [1, 3] 3.54% | Potency (3D7) | Potency (7G8) | Potency (AA1029) | Potency (AS120) | Potency (ATS189) | Potency (ATS95) | Potency (C2A) | Potency (CP185) | Potency (CP191) | Potency (CP217) | Potency (CP237) | Potency (CP238)

CC(C(=O)O)c1ccc(N2Cc3ccccc3C2=O)cc1 (centres undefined)
inactive: activity, negative = inhibition [1, 2] 8.3% | activity, negative = inhibition [1, 3] 10.3% | Potency (3D7) | Potency (7G8) | Potency (AA1029) | Potency (AS120) | Potency (ATS189) | Potency (ATS95) | Potency (C2A) | Potency (CP185) | Potency (CP191) | Potency (CP192) | Potency (CP194) | Potency (CP201) | Potency (CP203) | Potency (CP211) | Potency (CP215) | Potency (CP217) | Potency (CP237) | Potency (CP238)

CC[N+](C)(C)Cc1ccccc1Br
inactive: activity, negative = inhibition ([1]; at 12.8 µM (top of the series), parasite line A) 3.25% | activity, negative = inhibition ([1]; at 12.8 µM (top of the series), parasite line B) 6.79% | Potency (3D7) | Potency (7G8) | Potency (AA1029) | Potency (AS120) | Potency (ATS189) | Potency (ATS95) | Potency (C2A) | Potency (CP185) | Potency (CP191) | Potency (CP192) | Potency (CP194) | Potency (CP201) | Potency (CP203) | Potency (CP211) | Potency (CP215) | Potency (CP217) | Potency (CP237) | Potency (CP238)
